Measured values from PubChem BioAssay (Tox21).
Unmarked numbers belong to inactive results. Results filed as inconclusive are left out. Entries that show only a call come without a potency. Activity calls are given as the source filed them. Unless noted, calls come from the whole dose curve; as a rule, active = well fitted curve in the direction sought with a large enough effect in the repeat runs; inconclusive = weak or mixed curves; inactive = no such curve, though single readings can be large; an effect the other way counts as inactive or inconclusive.

Columns and labels:
[1] = A CellTox Green Cytotoxicity Assay to monitor cytotoxicity in HepG2 cells - 0 hour (AID 1224882); note: nearly all actives have a fitted effect of over 35% in size
Summary of the method: (§1)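 Read-out is fluorescence of a cyanine dye excluded from live cells that stains DNA of dead HepG2 cells, with signal proportional to cytotoxicity. Plates were read at 0, 8, 16, 24, 32 and 40 h after compound addition.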

[2] = A CellTox Green Cytotoxicity Assay to monitor cytotoxicity in HepG2 cells - 32 hour (AID 1224883); note: nearly all actives have a fitted effect of over 50% in size; note: potency is the fitted concentration of half-maximal effect
Summary of the method: as §1

[3] = A CellTox Green Cytotoxicity Assay to monitor cytotoxicity in HEK293 cells - 8 hour (AID 1224884); note: nearly all actives have a fitted effect of over 35% in size
Summary of the method: (§2)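 Nonlytic real-time cytotoxicity: HEK293 + CellTox Green reagent plated, 5 h preincubation, pintool compound addition (23 nL in DMSO), 37 C for 40 h, fluorescence measured at successive time points.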

[4] = qHTS RealTime-Glo MT Cell Viability Assay in HepG2 cells - 16 hour (AID 1224885); note: nearly all actives have a fitted effect of over 50% in size
Summary of the method: (§3)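 HepG2 suspension premixed with RealTime-Glo reagents is plated at 600 cells per well and left 5 h at 37 C/5% CO2. Compounds in DMSO then go in, and bioluminescence reflecting viable cell number is recorded over 40 h.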

[5] = qHTS RealTime-Glo MT Cell Viability Assay in HEK293 cells - 24 hour (AID 1224886); note: top concentration of the series differs between compounds; nearly all actives have a fitted effect of over 50% in size
Summary of the method: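 Reads taken at 0, 8, 16, 24, 32 and 40 h from the same wells. HEK293 cells (600/well) carried RealTime-Glo reagents from seeding, with compound added after a 5 h settle at 37 C.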

[6] = qHTS RealTime-Glo MT Cell Viability Assay in HEK293 cells - 8 hour (AID 1224887); note: top concentration of the series differs between compounds; nearly all actives have a fitted effect of over 50% in size
Summary of the method: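 Cells were seeded together with NanoLuc luciferase and a prosubstrate that viable cells reduce to a luciferase substrate. After a 5 h incubation at 37 C/5% CO2, compounds were added and luminescence was measured repeatedly during 40 h of treatment.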

[7] = A CellTox Green Cytotoxicity Assay to monitor cytotoxicity in HEK293 cells - 16 hour (AID 1224888); note: nearly all actives have a fitted effect of over 35% in size
Summary of the method: as §2

[8] = A CellTox Green Cytotoxicity Assay to monitor cytotoxicity in HepG2 cells - 8 hour (AID 1224890); note: nearly all actives have a fitted effect of over 45% in size
Summary of the method: as §1

[9] = qHTS assay to identify small molecule antagonists of the androgen receptor (AR) signaling pathway using the MDA cell line in the presence of 0.5 nM R1881 - cell viability counter screen (AID 1259242); note: nearly all actives have a fitted effect of over 45% in size
Summary of the method: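 Counter screen for cytotoxicity run in the same wells as the AR antagonist reporter screen: MDA-kb2 cells were treated 16 hr with test compounds and 0.5 nM R1881, then live-cell protease activity was measured by fluorescence.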

[10] = qHTS assay to identify small molecule HDAC inhibitors (AID 1259364); note: top concentration of the series differs between compounds; nearly all actives have a fitted effect of over 45% in size
Summary of the method: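 Luminescence from a cell-permeant luminogenic class I/II HDAC substrate reports endogenous deacetylase activity in intact HCT-116 cells treated with compounds for 2 h.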

[11] = qHTS assay to identify small molecule HDAC inhibitors - cell viability counter screen (AID 1259365)
Summary of the method: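 To flag cytotoxic hits, 1,500 wild-type HCT-116 cells per well, plated the day before, receive test compounds for 2hr at 37 C before CellTiter-Glo reagent and a luminescence read.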

[12] = qHTS assay to identify small molecule agonists of the sonic hedgehog signaling (Shh) pathway - cell viability counter screen (AID 1259366); note: nearly all actives have a fitted effect of over 50% in size
Summary of the method: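 Fluorescence from CellTiter-Fluor reports live cells in this counter screen. NIH/3T3-derived Gli1-Luc reporter cells receive test compounds for 24hr at 37C; reagent goes in at 23hr.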

[13] = qHTS assay to identify small molecule antagonists of the sonic hedgehog signaling (Shh) pathway - cell viability counter screen (AID 1259367); note: nearly all actives have a fitted effect of over 55% in size
Summary of the method: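 NIH/3T3-derived Gli1-Luc reporter cells (2,000 per well) rested 4 hr at 37 C, then received DMSO compounds plus conditioned medium. After 23 hr of treatment, CellTiter-Fluor was added for 1 hr at 37C and fluorescence read.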

[14] = qHTS assay to identify small molecule agonists of the sonic hedgehog signaling (Shh) pathway (AID 1259368; calls by dose curve;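 note: NIH/3T3-derived 3T3Gli1-Luc cells carrying a stable Gli1-driven firefly luciferase reporter; series mostly up to about 92 µM; nearly all actives have a fitted effect of over 15% in size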)
Summary of the method: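 3T3Gli1-Luc (NIH/3T3 clone, stable Gli1-Luc); 4 hr pre-incubation, then cpd in DMSO 24 hr, 37 C/5% CO2; luciferase reagent 30 min RT; luminescence.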

[15] = qHTS assay to identify small molecule antagonists of the sonic hedgehog signaling (Shh) pathway (AID 1259369; calls by dose curve; note: nearly all actives have a fitted effect of over 45% in size; note: potency is the fitted concentration of half-maximal effect)
Summary of the method: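 3T3Gli1-Luc, conditioned-medium-stimulated, 24hr cpd, 37C/5% CO2; Gli1-driven firefly Luc luminescence after 30min RT with luciferase reagent. Cells plated 4hr before cpd.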

[16] = qHTS RealTime-Glo MT Cell Viability Assay in HepG2 cells - 0 hour (AID 1224889); note: nearly all actives have a fitted effect of over 50% in size
Summary of the method: as §3

[17] = qHTS assay to identify small molecule antagonists of the estrogen receptor alpha (ER-alpha) signaling pathway using the BG1 cell line in the presence of 0.1 nM 17-beta-estradiol - cell viability counter screen (AID 1259241); note: nearly all actives have a fitted effect of over 40% in size
Summary of the method: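 CellTiter-Fluor read (30 min, 37C) on ER-alpha/ERE-luc VM7Luc4E2 cells; 22 hr compound treatment; agonist 0.1 nM E2 final; same-well multiplex.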

[18] = molecular target: Estrogen receptor (Homo sapiens) (UniProt P03372); test: qHTS assay to identify small molecule antagonists of the estrogen receptor alpha (ER-alpha) signaling pathway using the BG1 cell line in the presence of 0.1 nM 17-beta-estradiol (AID 1259244); note: nearly all actives have a fitted effect of over 50% in size
Summary of the method: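 Cells: VM7Luc4E2, endogenous ER-alpha, 4x ERE-luc stable. Pre-culture 5 d, phenol red-free, charcoal-stripped FBS. Plated 24 h, compound + E2 0.1 nM final, 22 h 37C/5% CO2. Readout ONE-Glo luminescence.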

[19] = qHTS assay to identify small molecule phospholipidosis (PLD) inducers (AID 1259344; active = well fitted curve in the direction sought with a large enough effect; an effect the other way counts as inactive or inconclusive)
Summary of the method: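 HepG2 cells on collagen I, attached 4 h at 37 C, were co-treated with compound and LipidTOX Red dye for 24 h at 37 C, then fixed with paraformaldehyde plus Hoechst 33342 and imaged by high-content microscopy for phospholipid accumulation.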

Chain of Estrogen receptor (Homo sapiens) (P03372 whole entry, looked up): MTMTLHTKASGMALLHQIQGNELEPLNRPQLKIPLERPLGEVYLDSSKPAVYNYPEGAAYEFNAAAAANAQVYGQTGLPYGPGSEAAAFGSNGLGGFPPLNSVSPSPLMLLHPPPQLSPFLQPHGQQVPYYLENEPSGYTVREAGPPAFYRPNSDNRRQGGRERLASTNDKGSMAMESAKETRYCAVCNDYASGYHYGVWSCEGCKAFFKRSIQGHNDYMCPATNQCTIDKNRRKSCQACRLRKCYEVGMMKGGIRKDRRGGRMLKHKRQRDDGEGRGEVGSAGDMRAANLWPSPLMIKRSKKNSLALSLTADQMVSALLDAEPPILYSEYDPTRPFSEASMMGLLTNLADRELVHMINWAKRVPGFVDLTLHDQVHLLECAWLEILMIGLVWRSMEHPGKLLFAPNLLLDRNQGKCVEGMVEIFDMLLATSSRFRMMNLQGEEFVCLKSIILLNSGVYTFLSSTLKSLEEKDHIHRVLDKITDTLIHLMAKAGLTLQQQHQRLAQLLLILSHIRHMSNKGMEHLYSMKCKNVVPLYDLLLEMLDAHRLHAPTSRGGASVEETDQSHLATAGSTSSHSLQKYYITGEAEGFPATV

Sc1nc(S)nc(S)n1
Potency [1]: inactive
Potency [2]: inactive
Potency [3]: inactive
outcome [4]: inactive
Potency [5]: inactive
Potency [6]: inactive
Potency [7]: inactive
Potency [8]: inactive
Potency [9]: inactive
Potency [10]: inactive
outcome [11]: inactive
Potency [12]: inactive
Potency [13]: inactive
Potency [14]: inactive
Potency [15]: inactive

CCCCCCC/C=C/C=O
Potency [1]: inactive
Potency [2]: inactive
Potency [3]: inactive
outcome [4]: inactive
Potency [5]: inactive
Potency [6]: inactive
Potency [16]: inactive
Potency [8]: inactive
Potency [17]: inactive
Potency [9]: inactive
Potency [18]: inactive
Potency [10]: inactive
outcome [11]: inactive
Potency [12]: inactive
Potency [13]: inactive
Potency [14]: inactive

C[Si](C)(C)O[Si](C)(C)O[Si](C)(C)C
Potency [1]: inactive
Potency [2]: inactive
Potency [3]: inactive
outcome [4]: inactive
Potency [5]: inactive
Potency [6]: inactive
Potency [8]: inactive
Potency [17]: inactive
Potency [9]: inactive
Potency [10]: inactive
outcome [11]: inactive
Potency [13]: inactive
Potency [14]: inactive
Potency [15]: inactive

NCCOCCOCCN
Potency [1]: inactive
Potency [2]: inactive
Potency [3]: inactive
outcome [4]: inactive
Potency [5]: inactive
Potency [6]: inactive
Potency [16]: inactive
Potency [8]: inactive
Potency [17]: inactive
Potency [9]: inactive
Potency [10]: inactive
outcome [11]: inactive
Potency [12]: inactive
Potency [13]: inactive
Potency [14]: inactive
Potency [15]: inactive

CCOc1ccc2c(c1)C(C)CC(C)(C)N2 (configuration not stated)
Potency [1]: inactive
Potency [2]: 43.6 µM (active)
Potency [3]: inactive
outcome [4]: inactive
Potency [5]: inactive
Potency [6]: inactive
Potency [7]: inactive
Potency [17]: inactive
Potency [9]: inactive
Potency [10]: inactive
outcome [11]: inactive
Potency [13]: inactive
Potency [14]: inactive
Potency [15]: inactive

CCCCOC(=O)CC#N
Potency [1]: inactive
Potency [2]: inactive
Potency [3]: inactive
outcome [4]: inactive
Potency [5]: inactive
Potency [6]: inactive
Potency [16]: inactive
Potency [8]: inactive
Potency [17]: inactive
Potency [9]: inactive
Potency [18]: inactive
Potency [10]: inactive
outcome [11]: inactive
Potency [12]: inactive
Potency [13]: inactive
Potency [14]: inactive
Potency [15]: 32.1 µM (active)

CC(C(=O)O)c1ccc(/C=C2\CCCCC2=O)cc1 (configuration not stated)
Potency [1]: inactive
Potency [2]: inactive
Potency [3]: inactive
outcome [4]: inactive
Potency [5]: inactive
Potency [6]: inactive
Potency [16]: inactive
Potency [8]: inactive
Potency [17]: inactive
Potency [9]: inactive
Potency [19]: inactive
outcome [11]: inactive
Potency [13]: inactive
Potency [15]: inactive

CCCCCO
Potency [1]: inactive
Potency [2]: inactive
Potency [3]: inactive
outcome [4]: inactive
Potency [5]: inactive
Potency [6]: inactive
Potency [16]: inactive
Potency [8]: inactive
Potency [17]: inactive
Potency [9]: inactive
Potency [18]: inactive
Potency [10]: inactive
outcome [11]: inactive
Potency [13]: inactive
Potency [14]: inactive
Potency [15]: inactive
